# Assay: A549 cell viability effects, profiling panel, calcein-AM fluorescence, 48 h, basal (AID 1162)
# Details: higher = more signal
# Further: test concentration not given here.
row,Compound,z-score
1,O=C1NC(=O)C2C1C=CC(C(O)c1ccc([N+](=O)[O-])cc1)N2Nc1ccccn1 (centres undefined),0.0411
2,O=C1C2C=CC(C(O)c3ccc([N+](=O)[O-])cc3)N(Nc3ccccc3F)C2C(=O)N1c1ccccc1 (centres undefined),-0.353
3,COc1ccc([Si](C)(C)[C@@H]2[C@@H](CC(=O)N(CCO)Cc3ccccc3)O[C@]3(C(=O)N(Cc4ccc(I)cc4)c4ccccc43)[C@H]2C)cc1,-1.14
4,CN1C(=O)C2C(C1=O)C1C=C(CCCO)C2C(C2CC2)N1Cc1cccc(OC(F)(F)F)c1 (centres undefined),-0.379
5,CCOC(=O)C[C@H]1[C@H](OC(=O)c2cc3ccccc3oc2=O)[C@@H](NC(=O)CC(C)C)c2cc(OCCCO)ccc2N1C(=O)Cc1ccc(OC)cc1,0.746
6,NC(=O)N1C(=O)C2C(C1=O)C1C=C(CCCO)C2C(C2CC2)N1Cc1sc2ccccc2c1Cl (centres undefined),1.01
7,COCCn1c(C(=O)N(C)C)cc2c1C[C@H]1CN(C(=O)c3ccccc3)[C@@](Cc3ccc(OC)cc3)(C(=O)OC)[C@@H]21,-0.615

# Assay: adipocyte viability effects, profiling panel, cell-based, 3T3-L1 adipocytes, calcein-AM fluorescence, 48 h, basal (AID 1163)
# Details: 3T3-L1 adipocytes viability, higher = more signal
row,Compound,z-score
1,CCCNC(=O)[C@@]1(Sc2ccc(C)cc2)CC(=O)N(Cc2ccccc2Cl)[C@@H]1c1ccc(CO)cc1I,-0.139
2,C=CCN1Cc2ccccc2[C@H]2OC(c3ccc(OCCCO)cc3)=N[C@@]2(CCS(=O)(=O)c2ccccc2)C1=O,0.413
3,[N-]=[N+]=Nc1ccccc1C[C@]1(C(=O)N2CCOCC2)N=C(c2ccc(OCCCO)cc2)O[C@H]1c1ccccc1N=[N+]=[N-],0.744
4,C[C@]1(C(=O)O)c2ccccc2C(=O)N(Cc2cc(F)cc(C(F)(F)F)c2)[C@H]1c1ccc(CO)cc1,0.658
5,CC(C)c1nc2cc(Br)ccc2c(=O)o1,0.124
6,CN(C)CCCC[C@@H]1NC(=O)[C@H]2C[C@@H](C(=O)O)[C@@H](c3ccc(O)cc3)N2C1=O,1.73
7,CN1C(=O)C2C(C3CC3)C=C3CN(Cc4cccc(Cl)c4)[C@@H]([C@@H](O)Cc4ccccc4)C3C2C1=O (some centres undefined),0.638
8,C=CCC(OC(C)=O)[C@@H]1[C@@H](N(Cc2ccc(-c3cccc(C(F)(F)F)c3)o2)C(=O)c2ccc(-c3ccccc3)cc2)c2cc(OCCCO)ccc2N1C(=O)c1ccc2ccccc2c1 (some centres undefined),1.28
9,CCCCC(O)C1C=CC2C(=O)N(c3ccccc3)C(=O)C2N1Nc1ccc(C#N)cc1 (centres undefined),0.15
10,NC(=O)N1C(=O)C2C(C1=O)C1C=C(CCCO)C2C(c2ccc(CN3CCCC3)cc2)N1Cc1sc2ccccc2c1Cl (centres undefined),-0.501
11,CC(C)=CCCC(C)=CC(O)C1C=CC2C(=O)NC(=O)C2N1Nc1ccccn1 (centres undefined),-0.446
12,Cc1ccc(S[C@]2(C(=O)NCCCN(C)C)CC(=O)N(C3Cc4ccccc4C3)[C@@H]2c2ccc(CO)cc2I)cc1,-0.749
13,COc1ccc(C#Cc2ccc3c(c2)[C@]2(C(=O)N3)[C@H](C(=O)O)[C@H]3C(=O)O[C@H](c4ccccc4)[C@H](c4ccccc4)N3[C@@H]2c2ccccc2OCCO)cc1,1.19
14,COc1ccc(CCNC(=O)[C@@H]2c3ccccc3C(=O)N(Cc3ccccc3OC)[C@H]2c2ccc(CO)cc2)cc1,-0.219
15,C=CCC(OC(C)=O)[C@@H]1[C@@H](N(Cc2cccc3ccccc23)C(=O)Cc2ccc(OC)cc2)c2cc(OCCCO)ccc2N1C(=O)Cc1ccc2ccccc2c1 (some centres undefined),0.759
16,CC(C)(C)OC(=O)CC[C@@]1(C(=O)NCCN2CCOCC2)N=C(c2ccc(OCCCO)cc2)O[C@@H]1c1ccccc1CN=[N+]=[N-],-0.502
17,CC(C)NC(=O)[C@@]1(C)c2ccccc2C(=O)N(Cc2ccccc2)[C@H]1c1ccc(CO)cc1,0.714
18,CN(C)c1ccc(C(O)C2C=CC3C(=O)N(Cc4ccccc4)C(=O)C3N2n2cnnc2)cc1 (centres undefined),-0.179
19,COc1ccc(C(=O)Nc2ccc(CN3C(=O)[C@@]4(O[C@@H](CCn5cc(CCO)nn5)[C@H]([Si](C)(C)c5ccc(OC)cc5)[C@H]4C)c4ccccc43)cc2)cc1,-0.319
20,CC(C)C[C@H]1NC(=O)C([C@@H](C)OCc2ccccc2)NC(=O)[C@@]23C(=O)N[C@@H](Cc4ccccc4)C2[C@H](C)[C@@]2(C)O[C@H]2C3/C=C/C/C=C\CNC1=O (some centres undefined),1.9
21,COc1ccc([Si](C)(C)[C@@H]2[C@@H](CC(=O)N3CCC[C@H]3CO)O[C@]3(C(=O)N(Cc4cccc(N5CCCCC5=O)c4)c4ccccc43)[C@H]2C)cc1,0.403
22,CO[C@H]1O[C@H](CO)[C@@H](OC(=O)Nc2ccccc2-c2ccccc2)[C@H](OC(=O)Nc2ccccc2)[C@H]1OC(=O)Nc1ccccc1,1.29

# — PubChem BioAssay
